# PubChem BioAssay AID938 (National Center for Advancing Translational Sciences (NCATS), 2007)
# Values joined by “and” are separate entries in the source; they are usually repeats but may differ in a detail not shown here. Equal values may be shown once. The campaign covered roughly 73,000 compounds. About 1,800 (2.5%) were called active. Where a call stands in place of a potency, no number is given. About 13% were inconclusive and are not listed. This is one part of a sample in which actives are shown more often than they occur. Calls follow the shape of the dose curve; as a rule, active = well fitted activation curve with a large enough effect; inconclusive = small, poorly fitted or top-dose-only effect; inactive = no such curve, though single readings can be large or run the other way. The source holds several records for some structures; these can differ, active in one and inactive in another.
# Assay: qHTS Assay for Agonists of the Thyroid Stimulating Hormone Receptor: Activators of Intracellular cAMP Concentrations in Parental HEK 293; also: nearly all actives have a fitted effect of over 55% in size
# Details: parental HEK293 CNG cAMP sensor, membrane potential fluorescence; series mostly up to 57.1 µM
# In short: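 Parental HEK 293 cells stably expressing a modified CNG channel (no TSHR) report cAMP rise as membrane depolarization. Membrane potential dye with 100 uM RO 20-1724 was loaded for 60 min at room temperature, then compound added for 30 min; fluorescence read at 590 nm.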
# Potency is read from the fitted curve at half-maximal effect.
SMILES,Potency,activation
NC(=O)COc1ccc2c3c(c(=O)oc2c1)CCCCC3,inactive,–
Fc1ccccc1C(c1nnnn1Cc1ccc2c(c1)OCO2)N1CCN(Cc2ccccc2)CC1 (centres undefined),inactive,–
Cc1nc2nc[nH]n2c(=O)c1NC(=O)c1cccc(OCC(C)C)c1,inactive,–
CCCCn1c(CCCNC(=O)CC)nc2ccccc21,inactive,–
CC(C)(C)NC(=O)C(c1ccco1)N(Cc1ccc2c(c1)OCO2)C(=O)Cn1nnc2ccccc21 (centres undefined),15.8 µM (active),–
CC(C)(C)NC(=O)c1cc(NC(=O)c2ccco2)cc(NC(=O)c2ccco2)c1,inactive,–
CC1(C)CC(=O)C=C(NCCCNC2CCCCC2)C1,inactive,–
CCC(C)(C)NC(=O)C(c1cccn1C)N(Cc1ccc(C)cc1)C(=O)Cn1nnc2ccccc21 (centres undefined),15.8 µM (active),–
NCCCNCCCCN(CCCN)/[N+]([O-])=N/O,inactive,–
O=C(CN1C(=O)CSc2ncccc21)N1CCOCC1,inactive,–
CC(C)CNC(=O)C1CCCN(S(=O)(=O)c2ccc(-n3cnnn3)cc2)C1 (centres undefined),inactive,–
Cn1c(=O)n2n(c1=O)[C@H]1[C@H](O)[C@H]3O[C@H]3C(=O)[C@H]1CC2,–,0.42% [at 11.4 µM] (inactive)
CO/N=C\[C@@H](C)[C@H](OCc1ccccc1)C(C)C,–,-0.643% [at 11.4 µM] (inactive)
CN(C)c1ccc(NC(=O)c2ccncc2)c2ccccc12,inactive,–
Cc1ccc(C(=O)CSc2nc3ccccc3c(=O)n2N)o1,inactive,–
CC(C)[C@@H](OCc1ccccc1)[C@H](C)/C=N\OC[C@@H](C)[C@H](OCc1ccccc1)C(C)C,–,2.03% [at 11.4 µM] (inactive)
COc1ccc(OC)c(C(=O)c2ccc(C(=O)O)cc2)c1,inactive,–
CN1CCc2nc(-c3ccccc3)c(-c3ccccc3)cc2C1,–,0.173% [at 11.4 µM] (inactive)
Cc1ccc(N2CCN(S(=O)(=O)c3ccc(F)cc3)CC2)c(C)c1,inactive,–
CO[C@@H]1COC(=O)[C@H](Cc2ccccc2)NC(=O)C/C=C\[C@@H](C)[C@H](OC)COC(=O)[C@@H](C)NC(=O)C/C=C\[C@H]1C,–,8.45% [at 11.4 µM] (inactive) and -4.16% [at 11.4 µM] (inactive)

SMILES,Potency,activation
COc1ccc(C)c(Cn2c(-c3nonc3N)nc3ccccc32)c1,25.1 µM (active),–
COc1ccccc1N(C(=O)Cn1nnc2ccccc21)C(C(=O)NCc1ccco1)c1ccc(C)o1 (centres undefined),3.98 µM (active),–
CC(C)(C)c1ccc(OC2C=CC(C#Cc3ccccc3)OC2CO)cc1 (centres undefined),–,12.6% [at 11.4 µM] (inactive)
COc1ccc(C(=O)CSc2nnc(COc3ccccc3)n2Cc2ccco2)cc1,15.8 µM (active),–
COCCOC(=O)C1=C(C)NC(=O)CC1c1cc2c(cc1Br)OCO2 (centres undefined),inactive,–
Cc1ccc(C(c2nnnn2C(C)(C)C)N2CCc3ccccc3C2)cc1 (centres undefined),inactive,–
Cc1ccc(C(=O)Nc2nnc(-c3ccncc3)s2)o1,inactive,–
COC(=O)CSC1=C(C#N)C(c2ccccc2OC)C(C(=O)OC)C(=O)N1 (centres undefined),–,-3.31% [at 11.4 µM] (inactive)
COc1nc(OC)nc(N(C)CCO)n1,inactive,–
O=C(Nc1cccnc1)c1ccc2c(c1)OCO2,inactive,–
COc1ccccc1-c1nc(NCc2cccs2)c2ccccc2n1,25.1 µM (active),–
CCCC(=O)C1=C(N(C)c2ccccc2)CC(C)(C)C(C(=O)OC)C1=O (centres undefined),inactive,–
CC(C)n1c(SCC(=O)Nc2ccccc2N2CCCCC2)nc2c1c(=O)n(C)c(=O)n2C,20 µM (active),–
COc1ccc(NC(=O)CCNC(=O)Cn2ccc3ccccc3c2=O)c(OC)c1,inactive,–
O=C(NCCc1ccc2c(c1)OCCO2)c1cc2ccccc2o1,25.1 µM (active),–
C/C(CCN1CCc2nc(-c3ccccc3)c(-c3ccccc3)cc2C1)=N\O[C@@H](C)c1cn([C@@H]2COC[C@@H]2O)nn1,–,0.56% [at 11.4 µM] (inactive)
N#Cc1cc2[nH]c(=O)c(=O)[nH]c2cc1[N+](=O)[O-],inactive,–
CCc1ccc(-c2nnn(Cc3nc4ccccc4s3)n2)cc1,15.8 µM (active),–
CO[C@H]1COC(=O)[C@@H](C)NC(=O)C/C=C\[C@@H](C)[C@H](OC)COC(=O)C/C=C\[C@@H]1C,–,2.45% [at 11.4 µM] (inactive)
CC(=O)NC(C)c1nc2ccccc2n1Cc1ccccc1F (centres undefined),inactive,–

SMILES,Potency,activation
O=C(CCSc1ccccc1)NCCSc1ccccn1,inactive,–
Cc1cc(C)c(C#N)c(SCc2ccc3c(c2)OCO3)n1,20 µM (active),–
O=C(O)CC(C(=O)O)C(CC(=O)O)C(=O)O (centres undefined),inactive,–
COc1ccc(-c2c3c(=O)n(C)c(=O)n(C)c3cn2NC(C)=O)cc1,inactive,–
CCOC(=O)c1cc2occc2n1CC(=O)N1CCN(C(=O)c2ccco2)CC1,inactive,–
O=C(Nc1ccc2c(c1)OCCO2)c1ccncc1,inactive,–
CCOc1cccc(-c2nnc3sc(COc4ccc(OC)cc4)nn23)c1,31.6 µM (active),–
CCCC[C@@H]1C[C@H]1C(NC(=O)c1ccc(-c2ccccc2)cc1)c1ccc(-c2ccccc2)cc1 (some centres undefined),inactive,–
Cc1ccc(/C(=C/CN2CCCC2)c2ccccn2)cc1,inactive and 25.1 µM (active),–
O=c1[nH][nH]c(=O)c2cc(N3CCCC3)ccc12,inactive,–
Cc1cc(C)n(-c2nc(SCC(=O)N3CCCC3)c3c4c(sc3n2)CCCC4)n1,inactive,–
COc1cc(-c2nn3c(-c4cccc(C)c4)nnc3s2)cc(OC)c1OC,inactive,–
Cn1nnnc1SCC(=O)N1CCN(Cc2ccccc2)CC1,inactive,–
Cc1noc(C)c1CSc1nc2cc(S(=O)(=O)N3CCOCC3)ccc2o1,inactive,–
Fc1ccc2nc(-c3ccccc3)nc(SCc3nnc(-c4ccccc4)o3)c2c1,inactive,–
C[C@H]1CC[C@H](C(=O)O)N[C@@H]1c1ccc(C#Cc2ccccc2)cc1,–,0.689% [at 11.4 µM] (inactive)
Clc1ccccc1-c1cc(NCCN2CCOCC2)ncn1,inactive,–
CC(=O)OCC1OC(C#Cc2ccccc2Cl)C=CC1OC(C)=O (centres undefined),–,-0.512% [at 11.4 µM] (inactive)
O=C(CSc1nnc(-c2ccco2)n1CC1CCCO1)c1ccccc1 (centres undefined),inactive,–
